# Data taken from PMC11006913.
# Tests used:
# Assay in all cases: PBM; 200 nM protein, PBS
# Conditions in all cases: dsDNA, one strand shown
# [1] = biological target: ALX1 (Homo sapiens, UniProt Q15699 118-204, L144V)
# [2] = biological target: ALX1 (Homo sapiens, UniProt Q15699 118-204, L144R)
# [3] = biological target: ALX1 (Homo sapiens, UniProt Q15699 118-204)
# [4] = biological target: ALX3 (Homo sapiens, UniProt O95076 139-225, N203Q)
# [5] = biological target: HOXD13 (Homo sapiens, UniProt P35453 263-343, T313R)
# [6] = biological target: HOXD13 (Homo sapiens, UniProt P35453 263-343)
# [7] = biological target: ALX3 (Homo sapiens, UniProt O95076 139-225)
# [8] = biological target: ALX3 (Homo sapiens, UniProt O95076 139-225, L168Q)
# [9] = biological target: HOXD13 (Homo sapiens, UniProt P35453 263-343, T313A)
# [10] = biological target: ALX3 (Homo sapiens, UniProt O95076 139-225, L168V)
# [11] = biological target: ALX3 (Homo sapiens, UniProt O95076 139-225, N203S)
# ALX3 (Homo sapiens, UniProt O95076 139-225, N203S), sequence (O95076 139-225 N203S): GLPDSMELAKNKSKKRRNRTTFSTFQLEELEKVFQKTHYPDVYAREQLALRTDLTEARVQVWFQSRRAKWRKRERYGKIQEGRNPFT
# ALX3 (Homo sapiens, UniProt O95076 139-225, N203Q), sequence (O95076 139-225 N203Q): as the sequence (O95076 139-225 N203S) above, with S65Q counted along it
# ALX1 (Homo sapiens, UniProt Q15699 118-204, L144V), sequence (Q15699 118-204 L144V): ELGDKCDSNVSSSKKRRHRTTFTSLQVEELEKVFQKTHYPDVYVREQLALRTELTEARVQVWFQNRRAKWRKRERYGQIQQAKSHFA
# ALX1 (Homo sapiens, UniProt Q15699 118-204, L144R), sequence (Q15699 118-204 L144R): as the sequence (Q15699 118-204 L144V) above, with V27R counted along it
# ALX1 (Homo sapiens, UniProt Q15699 118-204), sequence (Q15699 118-204): as the sequence (Q15699 118-204 L144V) above, with V27L counted along it
# HOXD13 (Homo sapiens, UniProt P35453 263-343, T313A), sequence (P35453 263-343 T313A): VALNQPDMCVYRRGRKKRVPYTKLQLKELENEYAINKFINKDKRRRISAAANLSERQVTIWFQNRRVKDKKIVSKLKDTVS
# ALX3 (Homo sapiens, UniProt O95076 139-225, L168V), sequence (O95076 139-225 L168V): as the sequence (O95076 139-225 N203S) above, with L30V, S65N counted along it
# HOXD13 (Homo sapiens, UniProt P35453 263-343, T313R), sequence (P35453 263-343 T313R): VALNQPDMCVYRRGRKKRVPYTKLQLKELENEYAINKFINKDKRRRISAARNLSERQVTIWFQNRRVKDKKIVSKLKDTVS
# HOXD13 (Homo sapiens, UniProt P35453 263-343), sequence (P35453 263-343): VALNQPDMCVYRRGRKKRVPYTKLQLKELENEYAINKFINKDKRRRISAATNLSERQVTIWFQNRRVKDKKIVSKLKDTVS
# ALX3 (Homo sapiens, UniProt O95076 139-225), sequence (O95076 139-225): as the sequence (O95076 139-225 N203S) above, with S65N counted along it
# ALX3 (Homo sapiens, UniProt O95076 139-225, L168Q), sequence (O95076 139-225 L168Q): as the sequence (O95076 139-225 N203S) above, with L30Q, S65N counted along it
sequence,measurement,setting,value
CAGCGAGA,binding signal,[1],"6.61 upbm affinity estimate (log intensity, higher = more binding, comparable within an allelic series)"
same,binding signal,[2],"6.49 upbm affinity estimate (log intensity, higher = more binding, comparable within an allelic series)"
same,binding signal,[3],"6.63 upbm affinity estimate (log intensity, higher = more binding, comparable within an allelic series)"
GGCTAGGA,binding signal,[1],"6.64 upbm affinity estimate (log intensity, higher = more binding, comparable within an allelic series)"
same,binding signal,[2],"6.63 upbm affinity estimate (log intensity, higher = more binding, comparable within an allelic series)"
same,binding signal,[3],"6.34 upbm affinity estimate (log intensity, higher = more binding, comparable within an allelic series)"
ATTTATCG,binding signal,[1],"8.96 upbm affinity estimate (log intensity, higher = more binding, comparable within an allelic series)"
same,binding signal,[2],"8.71 upbm affinity estimate (log intensity, higher = more binding, comparable within an allelic series)"
same,binding signal,[3],"9.21 upbm affinity estimate (log intensity, higher = more binding, comparable within an allelic series)"
AGTTACTG,binding signal,[1],"8.01 upbm affinity estimate (log intensity, higher = more binding, comparable within an allelic series)"
same,binding signal,[2],"7.88 upbm affinity estimate (log intensity, higher = more binding, comparable within an allelic series)"
same,binding signal,[3],"8.32 upbm affinity estimate (log intensity, higher = more binding, comparable within an allelic series)"
TATAATAA,binding signal,[4],"8.61 upbm affinity estimate (log intensity, higher = more binding, comparable within an allelic series)"
GGACCCAC,binding signal,[1],"6.45 upbm affinity estimate (log intensity, higher = more binding, comparable within an allelic series)"
same,binding signal,[2],"6.3 upbm affinity estimate (log intensity, higher = more binding, comparable within an allelic series)"
same,binding signal,[3],"6.26 upbm affinity estimate (log intensity, higher = more binding, comparable within an allelic series)"
CCTCAATC,binding signal,[1],"7.8 upbm affinity estimate (log intensity, higher = more binding, comparable within an allelic series)"
same,binding signal,[2],"7.78 upbm affinity estimate (log intensity, higher = more binding, comparable within an allelic series)"
same,binding signal,[3],"7.96 upbm affinity estimate (log intensity, higher = more binding, comparable within an allelic series)"
GACTCCCC,binding signal,[1],"6.43 upbm affinity estimate (log intensity, higher = more binding, comparable within an allelic series)"
same,binding signal,[2],"6.48 upbm affinity estimate (log intensity, higher = more binding, comparable within an allelic series)"
same,binding signal,[3],"6.25 upbm affinity estimate (log intensity, higher = more binding, comparable within an allelic series)"
AAATGGGA,binding signal,[1],"8.33 upbm affinity estimate (log intensity, higher = more binding, comparable within an allelic series)"
same,binding signal,[2],"8.01 upbm affinity estimate (log intensity, higher = more binding, comparable within an allelic series)"
same,binding signal,[3],"8.46 upbm affinity estimate (log intensity, higher = more binding, comparable within an allelic series)"
GTAGGTAA,binding signal,[1],"8.26 upbm affinity estimate (log intensity, higher = more binding, comparable within an allelic series)"
same,binding signal,[3],"8.54 upbm affinity estimate (log intensity, higher = more binding, comparable within an allelic series)"
AATCCACA,binding signal,[1],"8.17 upbm affinity estimate (log intensity, higher = more binding, comparable within an allelic series)"
same,binding signal,[3],"8.4 upbm affinity estimate (log intensity, higher = more binding, comparable within an allelic series)"
AAAAATGT,binding signal,[1],"8.02 upbm affinity estimate (log intensity, higher = more binding, comparable within an allelic series)"
same,binding signal,[2],"8.01 upbm affinity estimate (log intensity, higher = more binding, comparable within an allelic series)"
same,binding signal,[3],"8.15 upbm affinity estimate (log intensity, higher = more binding, comparable within an allelic series)"
GGAGAAAC,binding signal,[1],"6.41 upbm affinity estimate (log intensity, higher = more binding, comparable within an allelic series)"
same,binding signal,[2],"6.7 upbm affinity estimate (log intensity, higher = more binding, comparable within an allelic series)"
same,binding signal,[3],"6.58 upbm affinity estimate (log intensity, higher = more binding, comparable within an allelic series)"
GACTCGAC,binding signal,[1],"6.55 upbm affinity estimate (log intensity, higher = more binding, comparable within an allelic series)"
same,binding signal,[2],"6.63 upbm affinity estimate (log intensity, higher = more binding, comparable within an allelic series)"
same,binding signal,[3],"6.64 upbm affinity estimate (log intensity, higher = more binding, comparable within an allelic series)"
CAGACTGG,binding signal,[1],"6.33 upbm affinity estimate (log intensity, higher = more binding, comparable within an allelic series)"
same,binding signal,[2],"6.4 upbm affinity estimate (log intensity, higher = more binding, comparable within an allelic series)"
same,binding signal,[3],"6.39 upbm affinity estimate (log intensity, higher = more binding, comparable within an allelic series)"
AATATTTA,binding signal,[1],"9.37 upbm affinity estimate (log intensity, higher = more binding, comparable within an allelic series)"
same,binding signal,[2],"9.47 upbm affinity estimate (log intensity, higher = more binding, comparable within an allelic series)"
same,binding signal,[3],"9.54 upbm affinity estimate (log intensity, higher = more binding, comparable within an allelic series)"
CGGGTGAG,binding signal,[1],"6.48 upbm affinity estimate (log intensity, higher = more binding, comparable within an allelic series)"
same,binding signal,[2],"6.58 upbm affinity estimate (log intensity, higher = more binding, comparable within an allelic series)"
same,binding signal,[3],"6.62 upbm affinity estimate (log intensity, higher = more binding, comparable within an allelic series)"
ATTAAGCA,binding signal,[1],"10.2 upbm affinity estimate (log intensity, higher = more binding, comparable within an allelic series)"
same,binding signal,[2],"9.85 upbm affinity estimate (log intensity, higher = more binding, comparable within an allelic series)"
same,binding signal,[3],"10.5 upbm affinity estimate (log intensity, higher = more binding, comparable within an allelic series)"
CCAGCGGC,binding signal,[1],"6.38 upbm affinity estimate (log intensity, higher = more binding, comparable within an allelic series)"
same,binding signal,[2],"6.67 upbm affinity estimate (log intensity, higher = more binding, comparable within an allelic series)"
same,binding signal,[3],"6.48 upbm affinity estimate (log intensity, higher = more binding, comparable within an allelic series)"
CCAGACTC,binding signal,[1],"6.24 upbm affinity estimate (log intensity, higher = more binding, comparable within an allelic series)"
same,binding signal,[2],"6.47 upbm affinity estimate (log intensity, higher = more binding, comparable within an allelic series)"
same,binding signal,[3],"6.13 upbm affinity estimate (log intensity, higher = more binding, comparable within an allelic series)"
CTGGAACC,binding signal,[1],"6.21 upbm affinity estimate (log intensity, higher = more binding, comparable within an allelic series)"
same,binding signal,[2],"6.18 upbm affinity estimate (log intensity, higher = more binding, comparable within an allelic series)"
same,binding signal,[3],"6.07 upbm affinity estimate (log intensity, higher = more binding, comparable within an allelic series)"
ATTAAAAT,binding signal,[4],"8.53 upbm affinity estimate (log intensity, higher = more binding, comparable within an allelic series)"
same,binding signal,[5],"10.6 upbm affinity estimate (log intensity, higher = more binding, comparable within an allelic series)"
same,binding signal,[6],"11.4 upbm affinity estimate (log intensity, higher = more binding, comparable within an allelic series)"
same,binding signal,[7],"11.2 upbm affinity estimate (log intensity, higher = more binding, comparable within an allelic series)"
same,binding signal,[8],"9.54 upbm affinity estimate (log intensity, higher = more binding, comparable within an allelic series)"
same,binding signal,[9],"11.4 upbm affinity estimate (log intensity, higher = more binding, comparable within an allelic series)"
same,binding signal,[10],"9.23 upbm affinity estimate (log intensity, higher = more binding, comparable within an allelic series)"
same,binding signal,[11],"8.6 upbm affinity estimate (log intensity, higher = more binding, comparable within an allelic series)"
ATTATTGA,binding signal,[1],"10.4 upbm affinity estimate (log intensity, higher = more binding, comparable within an allelic series)"
same,binding signal,[2],"10.3 upbm affinity estimate (log intensity, higher = more binding, comparable within an allelic series)"
same,binding signal,[3],"10.8 upbm affinity estimate (log intensity, higher = more binding, comparable within an allelic series)"
ATTTGTAA,binding signal,[1],"9.13 upbm affinity estimate (log intensity, higher = more binding, comparable within an allelic series)"
same,binding signal,[2],"8.97 upbm affinity estimate (log intensity, higher = more binding, comparable within an allelic series)"
same,binding signal,[3],"9.47 upbm affinity estimate (log intensity, higher = more binding, comparable within an allelic series)"
ATAATAAG,binding signal,[4],"8.64 upbm affinity estimate (log intensity, higher = more binding, comparable within an allelic series)"
TAATAATA,binding signal,[4],"8.57 upbm affinity estimate (log intensity, higher = more binding, comparable within an allelic series)"
AACTAAGT,binding signal,[1],"8.49 upbm affinity estimate (log intensity, higher = more binding, comparable within an allelic series)"
same,binding signal,[3],"8.92 upbm affinity estimate (log intensity, higher = more binding, comparable within an allelic series)"
ATTGGAAA,binding signal,[1],"8.46 upbm affinity estimate (log intensity, higher = more binding, comparable within an allelic series)"
same,binding signal,[2],"8.23 upbm affinity estimate (log intensity, higher = more binding, comparable within an allelic series)"
same,binding signal,[3],"8.59 upbm affinity estimate (log intensity, higher = more binding, comparable within an allelic series)"
GGACGGCC,binding signal,[1],"6.43 upbm affinity estimate (log intensity, higher = more binding, comparable within an allelic series)"
same,binding signal,[2],"6.53 upbm affinity estimate (log intensity, higher = more binding, comparable within an allelic series)"
same,binding signal,[3],"6.53 upbm affinity estimate (log intensity, higher = more binding, comparable within an allelic series)"
